The record followed here is PubChem BioAssay.

The source made the active and inactive calls. Unless noted, no rule for the calls is given here.

Assay [1] in a line: HepG2 liver cancer cell viability effects, profiling panel, resazurin fluorescence, 24 h, PK04 Diversity Set (AID 1172). The conditions noted are these: higher = more signal. A general note: The colour change of resazurin is a common sign of viable cells or microbes.
A short description of assay [2]: basal S. cerevisiae growth modulation, no modifier, primary screen, OD600, strain BY4716, 24 h, basal condition (AID 1173). The conditions noted are these: OD600, 24 h, higher = more signal, called active from +8 up or from −8 down.
A short description of assay [3]: MM1S myeloma cell viability, profiling panel, resazurin fluorescence, basal, 24 h, PK04 Diversity Set (AID 1174).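 Also: MM1S multiple myeloma cell line.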 The conditions noted are these: higher = more signal, called active from +8 up or from −8 down.
The target in assay [4] is Dihydroorotate dehydrogenase (quinone), mitochondrial (Plasmodium falciparum (isolate 3D7)) (UniProt Q08210). In words: PfDHODH enzyme inhibitors, primary screen, biochemical, C-terminal His tag, absorbance 600 nm (AID 1175).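 Also: recombinant parasite enzyme with a five histidine tag at its C terminus.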 The conditions noted are these: DCIP absorbance 600 nm, higher = more signal, called active from +8 up or from −8 down.
Sequence of Dihydroorotate dehydrogenase (quinone), mitochondrial (Plasmodium falciparum (isolate 3D7)) (Q08210 whole entry, looked up): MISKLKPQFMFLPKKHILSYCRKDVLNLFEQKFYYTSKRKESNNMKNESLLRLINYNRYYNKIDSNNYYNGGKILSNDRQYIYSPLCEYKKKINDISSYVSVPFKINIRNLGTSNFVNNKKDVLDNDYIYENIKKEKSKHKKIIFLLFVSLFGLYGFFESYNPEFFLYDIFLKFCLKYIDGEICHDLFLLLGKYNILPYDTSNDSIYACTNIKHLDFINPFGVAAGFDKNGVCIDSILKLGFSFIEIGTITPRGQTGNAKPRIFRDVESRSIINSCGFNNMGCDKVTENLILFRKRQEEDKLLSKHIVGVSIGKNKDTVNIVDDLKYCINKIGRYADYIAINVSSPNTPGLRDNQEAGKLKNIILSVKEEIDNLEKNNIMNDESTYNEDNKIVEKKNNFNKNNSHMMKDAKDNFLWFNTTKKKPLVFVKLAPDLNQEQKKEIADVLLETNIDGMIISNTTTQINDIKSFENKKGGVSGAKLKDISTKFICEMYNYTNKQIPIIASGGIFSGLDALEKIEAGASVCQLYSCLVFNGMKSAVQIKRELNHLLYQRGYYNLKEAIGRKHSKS
Assay [5] in a line: P. aeruginosa biofilm formation inhibitors, primary screen, strain PAO1, LB-PBS medium, absorbance 600 nm (AID 1176). The conditions noted are these: P. aeruginosa PAO1 growth/biofilm, A600, 12 h; higher = more signal.
The nature of assay [6]: S. cerevisiae RM11-1a growth modifiers, primary screen, strain RM11-1a, OD600, basal, 24 h (AID 1177).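 Also: cultures grown under basal conditions with no added stressor.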 The conditions noted are these: OD600, 24 h, higher = more signal, called active from +8 up or from −8 down.
A short description of assay [7]: E. coli acrAB mutant growth effects, primary screen, E. coli filamentation inducers, strain DRC39, OD650, 24 h (AID 1178).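 Also: growth measured as culture turbidity by optical density at 650 nm.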 The conditions noted are these: higher = more signal, called active from +8 up or from −8 down.
Assay [8] in a line: E. coli acrAB mutant growth effects, primary screen, E. coli filamentation inducers, strain DRC39, OD650, 48 h (AID 1179).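 Also: screen aims at cell division blockers that make cells filament.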 The conditions noted are these: E. coli DRC39 delta-acrAB growth, higher = more signal, called active from +8 up or from −8 down.
The nature of assay [9]: RPMI8226 myeloma cell viability, profiling panel, resazurin fluorescence, basal, 24 h, PK04 Diversity Set (AID 1180).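 Also: RPMI8826 multiple myeloma cell line at 5000 cells per well.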 The conditions noted are these: higher = more signal.
In assay [10] the target is E3 ubiquitin-protein ligase XIAP (Homo sapiens) (UniProt P98170). In words: XIAP binders, primary screen, biophysical, small-molecule microarray, fluorescence 635 nm (AID 1181).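 Also: score merges 667 nm emission and signal to noise over triplicate slides.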 The conditions noted are these: small-molecule microarray binding, higher = more signal.
Sequence of E3 ubiquitin-protein ligase XIAP (Homo sapiens) (P98170 whole entry, looked up): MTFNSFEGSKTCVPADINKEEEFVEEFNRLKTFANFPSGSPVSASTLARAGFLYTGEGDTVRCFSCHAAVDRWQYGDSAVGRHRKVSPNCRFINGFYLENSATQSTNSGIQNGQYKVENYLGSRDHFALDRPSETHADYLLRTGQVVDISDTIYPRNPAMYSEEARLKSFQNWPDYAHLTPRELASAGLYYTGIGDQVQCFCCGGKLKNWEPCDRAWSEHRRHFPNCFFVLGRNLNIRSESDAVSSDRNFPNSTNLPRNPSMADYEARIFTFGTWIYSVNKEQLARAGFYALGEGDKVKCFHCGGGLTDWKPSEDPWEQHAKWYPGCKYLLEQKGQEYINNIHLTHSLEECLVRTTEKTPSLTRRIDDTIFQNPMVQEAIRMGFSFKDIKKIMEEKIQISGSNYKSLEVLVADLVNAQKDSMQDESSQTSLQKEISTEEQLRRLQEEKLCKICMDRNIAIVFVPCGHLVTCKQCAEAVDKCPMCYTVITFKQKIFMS
Assay [11] relates to XIP peptide (Xip251-270) binding. In words: small-molecule binders of XIP peptide, primary screen, biochemical, small-molecule microarray, fluorescence 635/667 nm, 0.1 µg/mL protein (AID 1182). The conditions noted are these: fluorescent protein binding, 635 nm, higher = more signal, called active from +8 up or from −8 down.
Another assay concerns XIP peptide (Xip251-270). In words: small-molecule binders of XIP peptide, primary screen, biochemical, small-molecule microarray, fluorescence 635/667 nm, 0.5 µg/mL protein (AID 1183). The conditions noted are these: small-molecule microarray binding, fluorescence 635 nm; higher = more signal.
A short description of assay [12]: Plasmodium falciparum growth inhibition, primary screen, strain 3D7, DAPI fluorescence, 100 nL (AID 1184).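 Also: parasites grown inside human red blood cells in medium with human serum.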 The conditions noted are these: P. falciparum 3D7 growth, 3 d, higher = more signal.
For assay [13], the target named is Homeobox protein Hox-A13 (Mus musculus) (UniProt Q62424). In words: inhibitors of HoxA13-DNA binding, primary screen, biochemical, fluorescence polarization, labeled oligonucleotide (AID 1185). The conditions noted are these: 15 min, higher = more signal, called active from +8 up or from −8 down.
Sequence of Homeobox protein Hox-A13 (Mus musculus) (Q62424 whole entry, looked up): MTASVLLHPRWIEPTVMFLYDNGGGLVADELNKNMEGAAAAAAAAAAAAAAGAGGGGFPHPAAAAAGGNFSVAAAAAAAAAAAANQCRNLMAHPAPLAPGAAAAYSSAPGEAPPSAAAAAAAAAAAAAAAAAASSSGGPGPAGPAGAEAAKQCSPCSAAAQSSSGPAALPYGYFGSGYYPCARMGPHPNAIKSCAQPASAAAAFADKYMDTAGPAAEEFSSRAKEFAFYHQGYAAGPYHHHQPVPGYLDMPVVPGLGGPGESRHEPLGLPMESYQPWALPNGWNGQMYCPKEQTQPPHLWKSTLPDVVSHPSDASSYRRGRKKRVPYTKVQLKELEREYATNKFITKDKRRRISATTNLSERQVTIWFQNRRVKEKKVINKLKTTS
A short description of assay [14]: inhibitors of hydroxyurea-induced Chk1 phosphorylation, primary screen, imaging, HeLa, phospho-Chk1 antibody, percent positive cells (AID 1186). The conditions noted are these: hydroxyurea-induced phospho-Chk1 immunofluorescence imaging, higher = more signal.
Assay [15] can be described thus: inhibitors of hydroxyurea-induced Chk1 phosphorylation, primary screen, imaging, HeLa, phospho-Chk1 nuclear intensity (AID 1187). The conditions noted are these: hydroxyurea-induced phospho-Chk1 immunofluorescence imaging, higher = more signal.

As for `CCOC(=O)C1=C[C@@H](c2ccccc2)N(S(=O)(=O)c2ccc(C)cc2)[C@H]1c1ccc(OC)cc1`, the z-score in assay [1] is -0.664; in [2], 1.11 (inactive); in [3] it was -1.01 (inactive); in assay [5], 0.0236 (inactive); in assay [6], 0.409 (inactive); in assay [7], -1.06 (inactive). Besides, the z-score in assay [8] is -0.834 (inactive); in assay [9], -1.24; in assay [12], -1.84; in [13], 0.842 (inactive); in assay [14], -0.0622 (inactive); in assay [15], -0.614 (inactive). Also, the composite z-score in assay [4] is -0.668 (inactive); in assay [10], -0.0428; in assay [11] it was 0.138 (inactive); in the assay on XIP peptide (Xip251-270), 0.599.
As for `O=C1C2C=CC(C(O)c3cccc(O)c3)N(Nc3ccc([N+](=O)[O-])cc3)C2C(=O)N1c1ccccc1` (centres undefined), the z-score in [1] was 0.0585; in assay [2], 0.661 (inactive); in assay [3], -0.337 (inactive); in assay [5], -0.0601 (inactive); in [6], 0.339 (inactive); in assay [7], -0.478 (inactive). Moreover, the z-score in assay [8] is -0.156 (inactive); in assay [9], -0.55; in assay [12], 1.25; in assay [13], -3.9 (inactive); in assay [14], 0.181 (inactive); in assay [15], -0.322 (inactive). The composite z-score in [4] was 0.861 (inactive); in assay [10], 0.0927; in assay [11] it was -0.232 (inactive); in the assay on XIP peptide (Xip251-270), 0.342.
Consider `C=CCNC(=O)[C@@H]1[C@H]2C(=O)O[C@H](c3ccccc3)[C@H](c3ccccc3)N2[C@H](c2ccc(O)cc2)[C@@]12C(=O)N(C(=O)OCCOC)c1ccc(C#CC3=CCCCC3)cc12`, for which the z-score in assay [1] is -0.411; in [2], 0.0346 (inactive); in [3], -0.279 (inactive); in assay [5] it was 1.26 (inactive); in assay [6], 0.891 (inactive); in assay [7] it was -0.713 (inactive). Also, the z-score in assay [8] is -0.277 (inactive); in assay [9], -1.09; in assay [12], 0.608; in assay [13], -0.465 (inactive); in assay [14], -0.472 (inactive); in assay [15], -1.01 (inactive). Besides, the composite z-score in assay [4] was 0.235 (inactive); in [10], -0.0056; in [11], 0.423 (inactive); in the assay on XIP peptide (Xip251-270), 0.672.
Regarding `COCCOC(=O)N1C(=O)[C@@]2(c3cc(C#CCNC(N)=O)ccc31)[C@H](C(N)=O)[C@H]1C(=O)O[C@H](c3ccccc3)[C@H](c3ccccc3)N1[C@@H]2c1ccccc1OCCO`, the z-score in assay [1] was -0.281; in [2], 0.407 (inactive); in assay [3], -0.126 (inactive); in [5], 0.986 (inactive); in assay [6] it was 1.59 (inactive); in [7], -0.0653 (inactive). Also, the z-score in assay [8] is -0.0752 (inactive); in assay [9], -0.0771; in assay [12], 0.0701; in assay [13], -2.45 (inactive); in assay [14] it was 0.0661 (inactive); in assay [15], 0.588 (inactive). Besides, the composite z-score is -0.235 (inactive) in assay [4], -0.135 in [10], 0.253 (inactive) in [11] and 0.485 in the assay with XIP peptide (Xip251-270).
On to `CN(C)CCCCCCNC(=O)[C@@H]1C[C@@H]2C(=O)N3CCC[C@H]3C(=O)N2[C@@H]1c1cccc(OCCO)c1`, for which the z-score was -2.4 in [1]; 0.451 (inactive) in assay [2]; -0.727 (inactive) in [3]; -0.267 (inactive) in assay [5]; 0.363 (inactive) in assay [6]; 0.0047 (inactive) in assay [7]. Moreover, the z-score was -0.391 (inactive) in assay [8]; -0.946 in assay [9]; 0.517 in assay [12]; -2.94 (inactive) in assay [13]; 0.0537 (inactive) in assay [14]; -0.055 (inactive) in [15]. Moreover, the composite z-score in assay [4] was -0.595 (inactive); in assay [10] it was -0.0062; in assay [11], 2.52 (inactive); with XIP peptide (Xip251-270), 0.872.
On to `[N-]=[N+]=NCc1ccccc1C[C@@]1(C(N)=O)N=C(c2ccc(OCCCO)cc2)O[C@@H]1c1ccccc1`, for which the z-score was 0.0565 in assay [1]; -0.165 (inactive) in assay [2]; -1.22 (inactive) in [3]; 0.563 (inactive) in assay [5]; 0.115 (inactive) in assay [6]; 0.0937 (inactive) in assay [7]. Besides, the z-score is -1.12 (inactive) in assay [8]; -1.37 in assay [9]; -1.83 in [12]; -5.03 (inactive) in assay [13]; 0.107 (inactive) in assay [14]; 0.221 (inactive) in assay [15]. The composite z-score is -0.239 (inactive) in assay [4], -0.11 in assay [10], 0.755 (inactive) in [11] and 0.237 with XIP peptide (Xip251-270).
`CC(=O)N1CC2(CC2)CC1c1ccccc1` (centres undefined): the z-score in assay [1] is -0.603; in assay [2], 1.12 (inactive); in assay [3], -1.89 (inactive); in assay [5], 0.535 (inactive); in assay [6], 0.0303 (inactive); in assay [7], -0.88 (inactive). Further, the z-score in assay [8] was -0.206 (inactive); in [9] it was -1.36; in [12], -0.0608; in assay [13], -1.06 (inactive); in assay [14], 0.465 (inactive); in [15], 0.444 (inactive). Moreover, the composite z-score in assay [4] was -0.448 (inactive); in assay [10], 0.0116; in assay [11], 0.485 (inactive); in the assay with XIP peptide (Xip251-270), 0.915.
Consider `O=C1NC(=O)C2C1C=CC(C(O)c1ccco1)N2Nc1ccc(Cl)cc1Cl` (centres undefined), for which the z-score is -2.04 in [1]; -17 (active) in assay [2]; -1.41 (inactive) in assay [3]; 0.711 (inactive) in assay [5]; -5.34 (inactive) in assay [6]; -0.725 (inactive) in assay [7]. The z-score in assay [8] is -1.86 (inactive); in [9], -1.28; in assay [12], -0.461; in assay [13], -5.4 (inactive); in assay [14], 0.54 (inactive); in assay [15], 0.408 (inactive). The composite z-score in assay [4] was 0.893 (inactive); in [10] it was 0.257; in [11], -0.101 (inactive); in the assay with XIP peptide (Xip251-270), 0.634.
As for `COC(=O)[C@@]1(Cc2ccc(OC)cc2)[C@H]2c3cc(C(=O)N4CCCC4)n(CCc4c[nH]c5ccc(O)cc45)c3C[C@H]2CN1C(=O)c1ccccc1`, the z-score is -0.553 in [1]; 0.532 (inactive) in assay [2]; -0.56 (inactive) in assay [3]; 0.411 (inactive) in assay [5]; 0.7 (inactive) in [6]; 0.23 (inactive) in [7]. Besides, the z-score in assay [8] is 0.288 (inactive); in [9], -0.377; in [12] it was -1.44; in [13], -4.21 (inactive); in assay [14] it was 0.336 (inactive); in [15], 0.258 (inactive). For the same molecule, the composite z-score was -0.402 (inactive) in assay [4], 0.0401 in [10], 0.903 (inactive) in assay [11] and 0.864 in the assay on XIP peptide (Xip251-270).
